Data published in ChEMBL document CHEMBL3988442, “University of Dundee, Small-Polar-MMV Screening Library” (2021).
For some of these results: Results with a measured potency or affinity are listed apart.

Legend:
Design in all cases: scale not given: direction of the effect not stated beside the values
[1] = molecular target: Protein translocase subunit SecA (Escherichia coli (strain K12)) (UniProt P10408); assay: Assay to Identify E. coli SecA ATPase Inhibitors; assay type: functional; conditions: 30 µM
[2] = molecular target: T1, Ubiquitin-activating enzyme e1, putative (Leishmania donovani (strain BPK282A1)) (UniProt E9BSI1); assay: Leishmania donovani Ubiquitin Activating Enzyme (LdE1); assay type: functional; conditions: 30 µM
T1 sequence (whole entry): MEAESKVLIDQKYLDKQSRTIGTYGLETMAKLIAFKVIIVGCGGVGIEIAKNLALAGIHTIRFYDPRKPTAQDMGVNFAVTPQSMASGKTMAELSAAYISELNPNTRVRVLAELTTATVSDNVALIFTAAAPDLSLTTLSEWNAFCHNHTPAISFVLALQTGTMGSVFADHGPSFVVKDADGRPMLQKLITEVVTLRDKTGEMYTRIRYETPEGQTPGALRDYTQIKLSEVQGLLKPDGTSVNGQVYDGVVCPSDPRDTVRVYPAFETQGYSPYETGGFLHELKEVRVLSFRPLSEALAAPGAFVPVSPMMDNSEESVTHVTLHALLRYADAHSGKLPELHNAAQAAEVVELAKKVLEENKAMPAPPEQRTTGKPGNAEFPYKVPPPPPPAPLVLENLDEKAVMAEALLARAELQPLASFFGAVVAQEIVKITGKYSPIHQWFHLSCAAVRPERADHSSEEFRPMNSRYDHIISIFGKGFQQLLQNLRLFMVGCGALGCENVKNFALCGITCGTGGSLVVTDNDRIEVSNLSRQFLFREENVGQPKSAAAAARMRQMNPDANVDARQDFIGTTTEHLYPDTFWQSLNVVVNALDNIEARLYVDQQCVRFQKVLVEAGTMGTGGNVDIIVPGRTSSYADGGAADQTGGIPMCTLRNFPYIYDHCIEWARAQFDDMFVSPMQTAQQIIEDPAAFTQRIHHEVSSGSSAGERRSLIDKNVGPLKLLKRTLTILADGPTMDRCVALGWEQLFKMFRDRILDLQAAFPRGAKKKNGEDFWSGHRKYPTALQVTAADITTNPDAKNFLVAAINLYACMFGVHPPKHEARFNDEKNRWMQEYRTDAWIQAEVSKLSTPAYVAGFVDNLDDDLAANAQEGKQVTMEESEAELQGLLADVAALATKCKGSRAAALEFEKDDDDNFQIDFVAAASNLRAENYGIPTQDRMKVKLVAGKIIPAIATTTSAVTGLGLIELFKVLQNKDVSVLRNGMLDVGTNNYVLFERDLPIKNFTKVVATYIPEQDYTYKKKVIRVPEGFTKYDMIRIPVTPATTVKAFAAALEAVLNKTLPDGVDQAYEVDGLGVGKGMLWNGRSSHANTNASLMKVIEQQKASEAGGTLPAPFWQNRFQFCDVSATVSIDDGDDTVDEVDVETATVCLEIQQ

[3] = molecular target: AMP-activated protein kinase, AMPK (Homo sapiens) (UniProt P54646+O43741+P54619+Q9UGJ0+Q9Y478+Q13131+Q9UGI9); assay: AMP-dependent Kinase enzyme assay. An in vitro enzyme assay that detects ADP turnover that is directly proportional to AMPK activity. This uses naive AMPK that is activated during the assay with MK-8722; assay type: functional; conditions: 30 µM
[4] = molecular target: Sialic acid-binding Ig-like lectin 9 (Homo sapiens) (UniProt Q9Y336); assay: Hs-Siglec9 ALPHAscreen SOP 20170721; conditions: 10 µM
Trypanosoma cruzi = assay: Trypanosoma cruzi phosphomannomutase and mannose-1-phosphate guanylyltransferase assay; assay type: functional; conditions: 10 µM
[5] = molecular target: T2, Arginase-2, mitochondrial (Homo sapiens) (UniProt P78540); assay: in vitro enzyme assay to detect the production of urea directly proportional to the activity of Arginase II; assay type: functional; conditions: 33.3 µM; also: in the data most compounds retested in dose-response had high values
T2 sequence (whole entry): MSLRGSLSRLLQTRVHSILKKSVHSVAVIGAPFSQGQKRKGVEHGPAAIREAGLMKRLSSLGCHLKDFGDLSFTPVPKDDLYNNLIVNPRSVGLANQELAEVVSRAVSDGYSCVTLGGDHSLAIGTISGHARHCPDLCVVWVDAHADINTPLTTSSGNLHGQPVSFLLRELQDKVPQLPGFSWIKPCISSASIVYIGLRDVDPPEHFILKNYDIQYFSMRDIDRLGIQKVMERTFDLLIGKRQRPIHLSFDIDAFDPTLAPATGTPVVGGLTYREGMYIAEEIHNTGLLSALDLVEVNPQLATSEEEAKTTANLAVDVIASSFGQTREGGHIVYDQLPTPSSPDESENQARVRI

[6] = molecular target: T3, Proteasome subunit beta (Trypanosoma cruzi) (UniProt O96673); assay: Trypanosoma cruzi proteasome chymotrypsin-like activity (TcProtChymo) assay.; also: in the data most compounds retested in dose-response had high values; assay type: functional; conditions: 9.37 µM
T3 sequence (whole entry): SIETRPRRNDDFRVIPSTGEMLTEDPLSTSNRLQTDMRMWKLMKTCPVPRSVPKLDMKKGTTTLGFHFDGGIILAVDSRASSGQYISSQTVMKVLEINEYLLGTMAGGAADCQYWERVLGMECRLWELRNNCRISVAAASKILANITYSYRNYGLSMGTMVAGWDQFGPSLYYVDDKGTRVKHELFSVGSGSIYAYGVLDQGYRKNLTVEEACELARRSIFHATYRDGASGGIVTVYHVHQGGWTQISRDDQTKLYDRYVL

Homo sapiens = species on record: Homo sapiens; assay: To identify inhibition of the IFN signalling (Jak-Stat) pathway via expression of an eGFP reporter gene under the control of an IFN-stimulated response element (ISRE) containing MxA promoter.; assay type: functional; conditions: 30 µM
[7] = molecular target: T4, Tyrosyl-tRNA synthetase, putative (Trypanosoma cruzi (strain CL Brener)) (UniProt Q4DSP6); assay: Trypanosoma cruzi tyrosyl tRNA synthetase (TcYRS) _High Tyrosine SOP; assay type: functional; conditions: 30 µM; also: in the data most compounds retested in dose-response had high values
T4 sequence (whole entry): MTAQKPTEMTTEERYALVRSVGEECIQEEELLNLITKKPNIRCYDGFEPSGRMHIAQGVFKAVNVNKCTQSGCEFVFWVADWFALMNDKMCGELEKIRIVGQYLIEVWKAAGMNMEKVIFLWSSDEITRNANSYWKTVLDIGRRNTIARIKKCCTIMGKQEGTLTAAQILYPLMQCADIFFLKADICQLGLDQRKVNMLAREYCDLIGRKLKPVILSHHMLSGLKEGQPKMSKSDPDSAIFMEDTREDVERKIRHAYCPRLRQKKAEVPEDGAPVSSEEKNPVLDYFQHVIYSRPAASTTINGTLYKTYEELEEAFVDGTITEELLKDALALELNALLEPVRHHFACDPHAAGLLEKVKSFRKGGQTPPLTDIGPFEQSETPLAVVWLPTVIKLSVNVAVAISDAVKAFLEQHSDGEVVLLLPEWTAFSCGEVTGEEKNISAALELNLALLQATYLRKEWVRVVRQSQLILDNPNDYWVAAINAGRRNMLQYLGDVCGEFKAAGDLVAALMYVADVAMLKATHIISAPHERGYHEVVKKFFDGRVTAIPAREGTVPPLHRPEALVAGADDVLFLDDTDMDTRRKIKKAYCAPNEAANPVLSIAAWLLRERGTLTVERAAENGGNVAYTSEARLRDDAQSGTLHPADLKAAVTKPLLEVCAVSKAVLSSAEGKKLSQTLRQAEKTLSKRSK

[8] = molecular target: T4, Tyrosyl-tRNA synthetase, putative (Trypanosoma cruzi (strain CL Brener)); assay: Trypanosoma cruzi tyrosyl tRNA synthetase (TcYRS) SOP; assay type: functional; conditions: 30 µM
[9] = molecular target: Chromo domain-containing protein 1 (Saccharomyces cerevisiae (strain ATCC 204508 / S288c) (Baker's yeast)) (UniProt P32657); assay: ScCHD-1 Enzyme Inhibition Assay; assay type: functional; conditions: 30 µM; also: in the data most compounds retested in dose-response had high values
Chromo domain-containing protein 1 (Saccharomyces cerevisiae (strain ATCC 204508 / S288c) (Baker's yeast)), sequence (P32657 whole entry, the tested form may be a part): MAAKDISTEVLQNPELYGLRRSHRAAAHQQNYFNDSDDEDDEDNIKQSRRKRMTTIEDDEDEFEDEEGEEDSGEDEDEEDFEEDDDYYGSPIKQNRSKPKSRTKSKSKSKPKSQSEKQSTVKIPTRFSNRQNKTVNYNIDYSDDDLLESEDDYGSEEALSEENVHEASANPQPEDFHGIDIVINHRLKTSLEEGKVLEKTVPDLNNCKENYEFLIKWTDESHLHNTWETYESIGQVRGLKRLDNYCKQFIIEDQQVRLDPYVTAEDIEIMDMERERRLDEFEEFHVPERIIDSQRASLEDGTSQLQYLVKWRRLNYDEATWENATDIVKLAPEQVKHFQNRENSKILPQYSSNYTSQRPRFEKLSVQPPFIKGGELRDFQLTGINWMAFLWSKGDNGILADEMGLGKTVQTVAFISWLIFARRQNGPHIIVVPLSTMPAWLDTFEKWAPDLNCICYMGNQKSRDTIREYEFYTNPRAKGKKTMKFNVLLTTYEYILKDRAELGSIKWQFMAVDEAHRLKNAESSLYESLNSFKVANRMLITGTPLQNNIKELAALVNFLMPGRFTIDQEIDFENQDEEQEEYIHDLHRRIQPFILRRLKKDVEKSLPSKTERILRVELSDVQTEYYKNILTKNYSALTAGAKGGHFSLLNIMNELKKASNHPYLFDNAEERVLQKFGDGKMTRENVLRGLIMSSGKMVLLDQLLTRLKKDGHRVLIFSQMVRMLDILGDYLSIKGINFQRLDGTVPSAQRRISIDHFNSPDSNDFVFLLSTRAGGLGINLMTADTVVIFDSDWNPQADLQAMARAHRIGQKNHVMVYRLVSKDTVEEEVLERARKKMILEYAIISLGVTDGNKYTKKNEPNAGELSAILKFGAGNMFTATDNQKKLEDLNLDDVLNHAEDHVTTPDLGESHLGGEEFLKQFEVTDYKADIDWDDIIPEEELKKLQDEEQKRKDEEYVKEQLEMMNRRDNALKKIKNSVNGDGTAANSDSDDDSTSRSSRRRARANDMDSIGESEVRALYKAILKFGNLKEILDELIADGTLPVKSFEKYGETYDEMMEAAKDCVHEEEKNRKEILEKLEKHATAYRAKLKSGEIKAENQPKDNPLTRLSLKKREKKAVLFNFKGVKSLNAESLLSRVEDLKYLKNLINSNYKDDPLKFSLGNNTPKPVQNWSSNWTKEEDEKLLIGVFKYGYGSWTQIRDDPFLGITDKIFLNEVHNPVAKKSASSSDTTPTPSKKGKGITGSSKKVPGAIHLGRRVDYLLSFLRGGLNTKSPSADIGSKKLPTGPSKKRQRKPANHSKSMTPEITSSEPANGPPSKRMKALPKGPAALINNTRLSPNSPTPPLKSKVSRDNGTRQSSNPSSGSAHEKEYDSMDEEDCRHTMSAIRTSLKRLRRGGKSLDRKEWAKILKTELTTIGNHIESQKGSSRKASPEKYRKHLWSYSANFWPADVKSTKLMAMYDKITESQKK

Sialic acid-binding Ig-like lectin 9 (Homo sapiens), sequence (Q9Y336 whole entry): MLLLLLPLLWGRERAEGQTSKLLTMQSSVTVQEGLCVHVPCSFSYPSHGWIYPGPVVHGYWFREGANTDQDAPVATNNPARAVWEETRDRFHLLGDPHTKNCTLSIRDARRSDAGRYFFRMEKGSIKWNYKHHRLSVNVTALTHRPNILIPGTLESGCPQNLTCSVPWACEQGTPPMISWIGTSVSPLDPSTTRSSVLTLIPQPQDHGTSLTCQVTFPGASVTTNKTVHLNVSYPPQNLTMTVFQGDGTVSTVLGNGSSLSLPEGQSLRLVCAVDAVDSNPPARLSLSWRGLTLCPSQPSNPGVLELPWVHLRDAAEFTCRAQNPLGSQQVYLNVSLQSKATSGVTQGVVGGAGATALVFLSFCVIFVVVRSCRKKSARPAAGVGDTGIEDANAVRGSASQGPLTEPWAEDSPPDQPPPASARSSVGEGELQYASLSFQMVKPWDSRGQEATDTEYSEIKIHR
Protein translocase subunit SecA (Escherichia coli (strain K12)), sequence (P10408 whole entry): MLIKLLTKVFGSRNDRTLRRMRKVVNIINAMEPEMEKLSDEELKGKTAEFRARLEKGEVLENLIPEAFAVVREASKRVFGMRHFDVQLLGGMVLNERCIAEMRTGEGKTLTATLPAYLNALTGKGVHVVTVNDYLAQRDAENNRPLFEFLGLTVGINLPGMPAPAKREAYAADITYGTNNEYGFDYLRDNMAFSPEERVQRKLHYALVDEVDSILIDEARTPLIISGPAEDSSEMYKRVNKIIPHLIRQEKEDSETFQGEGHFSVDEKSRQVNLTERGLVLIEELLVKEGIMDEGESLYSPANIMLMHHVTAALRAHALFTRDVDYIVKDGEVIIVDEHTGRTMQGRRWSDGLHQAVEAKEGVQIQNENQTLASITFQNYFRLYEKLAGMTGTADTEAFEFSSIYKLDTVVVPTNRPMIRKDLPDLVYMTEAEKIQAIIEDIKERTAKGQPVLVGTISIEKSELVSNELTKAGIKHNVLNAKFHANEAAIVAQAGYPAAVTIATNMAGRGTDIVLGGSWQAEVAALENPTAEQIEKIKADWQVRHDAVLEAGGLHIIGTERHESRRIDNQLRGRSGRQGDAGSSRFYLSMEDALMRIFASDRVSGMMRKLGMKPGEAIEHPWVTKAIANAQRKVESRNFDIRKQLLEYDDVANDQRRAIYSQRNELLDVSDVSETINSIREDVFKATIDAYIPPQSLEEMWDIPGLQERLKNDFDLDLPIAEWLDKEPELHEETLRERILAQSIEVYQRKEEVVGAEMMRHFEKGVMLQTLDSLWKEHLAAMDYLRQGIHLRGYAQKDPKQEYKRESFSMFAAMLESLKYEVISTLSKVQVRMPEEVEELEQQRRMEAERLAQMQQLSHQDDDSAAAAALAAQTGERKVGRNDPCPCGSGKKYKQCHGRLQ

SMILES | Percent Effect [1] [%] | Percent Effect [2] [%] | Percent Effect [3] [%] | Percent Effect [4] [%] | Percent Effect (Trypanosoma cruzi) [%] | Percent Effect [5] [%] | Percent Effect [6] [%] | Percent Effect (Homo sapiens) [%] | Percent Effect [7] [%] | Percent Effect [8] [%] | Percent Effect [9] [%]
O=C(c1ccc[nH]1)N1C[C@H](OCc2cccnc2)[C@H]2COC[C@H]21 | -4.86 | 0 | 2.4 | -3.13 | 1.17 | -1.25 | 12.3 | -27.9 | 8.91 | -3.66 | -5.43
Fc1ccc(CN2CCCC2Cn2cccn2)c2ncccc12 (stereo not given) | -3.18 | -16.2 | -9.76 | 11.6 | -2.51 | -0.185 | 3.41 | -3.85 | 11.9 | 11 | 7.89
Cn1ccnc1CN1CCN(CCOc2ccccc2C#N)CC1 | -0.0443 | 21.1 | 4.11 | -9.14 | -3.83 | 5.4 | 5.67 | 18.9 | 7.39 | 13.6 | -1.99
COc1ccc2c(O)c(NC(=O)NCC3CC3)cnc2c1 | 1.05 | 14.9 | 9.57 | -7.59 | -1.38 | -4.87 | 14.7 | 7.86 | 2.15 | 9.09 | -11.6
CN1CCN(C(=O)c2ccc(=O)n(C)c2)c2ccccc21 | -6.34 | 18.9 | -11 | 20.6 | 3.25 | -0.554 | 2.51 | 6.73 | 16.8 | 25.6 | -6.38
Cc1nn(C)cc1CN(C)Cc1cc2c(cc1OC(F)F)OCO2 | -4.54 | 0 | -4.17 | -1.2 | 1.07 | -0.744 | -3.18 | -8.11 | -1.07 | 3.7 | -3.28
CC(=O)Nc1nc(CN2CCCC2Cn2cc(C)cn2)cs1 (stereo not given) | 0.188 | 13 | 1.99 | -21.8 | 1.08 | -6.53 | 21.9 | 4.62 | 9.52 | 25.9 | -28.6
CCC(=O)N1CCC(c2nc3ccc(NC(C)C)cn3n2)CC1 | -5.82 | -5.41 | -88.4 | 0.275 | -1.56 | -0.833 | 1.44 | -2.11 | 1.98 | 1.22 | -4.18
CC(C)c1nc(C2CCCN(C(=O)c3ccc4nccn4c3)C2)no1 (stereo not given) | -2.08 | 10.4 | 2.88 | 12.4 | -1.47 | 1.47 | 3.15 | -11.3 | 1.91 | 7.06 | -11.9
Cc1cnn(CCC(=O)N2CCN(c3ncccc3Cl)CC2)c1 | -2.22 | 3.8 | 10.2 | 2 | -4.21 | 1.94 | 10.3 | 18.8 | 1.04 | 2.53 | -5.44
CCc1nnc(CN2CCN(C(=O)c3ccccn3)CC2)o1 | 0.554 | 10.4 | 1.99 | -1.91 | -0.881 | 6.53 | 4.45 | 24.1 | 5.71 | 9.41 | -20.1
CCn1cc(CN2CCCn3nc(CNC(=O)C4CCC4)cc3C2)cn1 | -2.37 | 10.4 | 0.185 | 10.6 | 4.42 | -6.9 | 18.5 | -4.18 | 6.45 | 13.6 | -3.28
CCCc1nc(CN2CCCC2Cn2cncn2)cs1 (stereo not given) | -3.84 | 12.7 | -5.8 | 9.38 | 3.87 | -24.3 | 5.98 | 4.39 | 10.3 | 24.1 | -3.42
COc1cccc(C(=O)N2CCCC(c3cc(C)[nH]n3)C2)c1OC (stereo not given) | -3.02 | 10.8 | -3.74 | -1.79 | 8.4 | -2.81 | 11.7 | 17.4 | 4.43 | 16.1 | -5.21
CCC(OC)C(=O)N1CCc2nc(NC)nc(C(=O)N3CCCC3)c2C1 (stereo not given) | -2.18 | 2.74 | -1.95 | 7.16 | -1.39 | -9.58 | 15.5 | 19.2 | 5.21 | 16.1 | -3.16
CCn1nc(C)c2ccn(CC(=O)NC3CCCC3)c(=O)c21 | -4.42 | 7.79 | 58 | 0.145 | -4.63 | 0.645 | 5.57 | 20.1 | -1.06 | -6.41 | -2.48
N#CCCN(C(=O)CN1CCCC1C1CCCCC1)c1ccccc1 (stereo not given) | -2.43 | 0 | -4.92 | 3.65 | -1.56 | 2.5 | 15.1 | 17.1 | 12.9 | 8.54 | 0.924
c1cnn(CC2CN(Cc3nc(-c4ccsc4)no3)CCO2)c1 (stereo not given) | -2.55 | 10.5 | -2.23 | 16.5 | -1.13 | 0.766 | -2.34 | 6.35 | 1.47 | 9.76 | 0.902
CC1(C)Cc2ccccc2-c2nc(NCCO)[nH]c(=O)c21 | -5.03 | 13.2 | 56 | 4.58 | -3.02 | 3.55 | 20 | 31.2 | 6.38 | 13 | -12.3
COc1ccccc1OCCN1CCC(N2CCNC2=O)CC1 | -6.27 | 5.41 | 1.68 | 3.47 | -5.66 | 3.51 | 12 | 18.9 | -3.96 | -13.4 | 0.174
